# Assays:
# [1] = test system: U-2932; assay: growth inhibition by drug alone (1 - RLU/untreated control) (fraction); higher = stronger inhibition; details: 177Lu-lilotomab satetraxetan 0 ug/ml
# Method in brief: (§1)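 Growth inhibition was calculated from RealTime-Glo RLU against untreated no-drug wells. Values equal 1 − RLU/mean of 48 untreated no-drug wells per plate, read daily from day 3 after 1 h at 37°C. RIVA and U-2932 cells, with or without 18 h pretreatment by a radiolabelled anti-CD37 antibody conjugate (~600 MBq/mg; 0.5 µg/ml RIVA, 1 µg/ml U-2932), were washed and plated at 3,000 cells/well on compound-printed plates at 10/100 nM (RIVA) or 10/1,000 nM (U-2932).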
# [2] = test system: RIVA; assay: as above; details: 177Lu-lilotomab satetraxetan 0 ug/ml
# Method in brief: as §1
# [3] = test system: U-2932; assay: growth inhibition by drug plus 177Lu-lilotomab satetraxetan (1 - RLU/untreated control) (fraction); higher = stronger inhibition; details: 177Lu-lilotomab satetraxetan 1 ug/ml
# Method in brief: as §1
# [4] = test system: RIVA; assay: as above; details: 177Lu-lilotomab satetraxetan 0.5 ug/ml
# Method in brief: as §1
SMILES,"growth inhibition by drug alone ([1]; 10 nM, time (day): 3)","growth inhibition by drug alone ([1]; 10 nM, time (day): 4)","growth inhibition by drug alone ([1]; 10 nM, time (day): 5)","growth inhibition by drug alone ([1]; 10 nM, time (day): 6)","growth inhibition by drug alone ([1]; 1000 nM, time (day): 3)","growth inhibition by drug alone ([1]; 1000 nM, time (day): 4)","growth inhibition by drug alone ([1]; 1000 nM, time (day): 5)","growth inhibition by drug alone ([1]; 1000 nM, time (day): 6)","growth inhibition by drug alone ([2]; 10 nM, time (day): 3)","growth inhibition by drug alone ([2]; 10 nM, time (day): 4)","growth inhibition by drug alone ([2]; 10 nM, time (day): 5)","growth inhibition by drug alone ([2]; 10 nM, time (day): 6)","growth inhibition by drug alone ([2]; 100 nM, time (day): 3)","growth inhibition by drug alone ([2]; 100 nM, time (day): 4)","growth inhibition by drug alone ([2]; 100 nM, time (day): 5)","growth inhibition by drug alone ([2]; 100 nM, time (day): 6)","growth inhibition by drug plus 177Lu-lilotomab satetraxetan ([3]; 10 nM, time (day): 3)","growth inhibition by drug plus 177Lu-lilotomab satetraxetan ([3]; 10 nM, time (day): 4)","growth inhibition by drug plus 177Lu-lilotomab satetraxetan ([3]; 10 nM, time (day): 5)","growth inhibition by drug plus 177Lu-lilotomab satetraxetan ([3]; 10 nM, time (day): 6)","growth inhibition by drug plus 177Lu-lilotomab satetraxetan ([3]; 1000 nM, time (day): 3)","growth inhibition by drug plus 177Lu-lilotomab satetraxetan ([3]; 1000 nM, time (day): 4)","growth inhibition by drug plus 177Lu-lilotomab satetraxetan ([3]; 1000 nM, time (day): 5)","growth inhibition by drug plus 177Lu-lilotomab satetraxetan ([3]; 1000 nM, time (day): 6)","growth inhibition by drug plus 177Lu-lilotomab satetraxetan ([4]; 10 nM, time (day): 3)","growth inhibition by drug plus 177Lu-lilotomab satetraxetan ([4]; 10 nM, time (day): 4)","growth inhibition by drug plus 177Lu-lilotomab satetraxetan ([4]; 10 nM, time (day): 5)","growth inhibition by drug plus 177Lu-lilotomab satetraxetan ([4]; 10 nM, time (day): 6)","growth inhibition by drug plus 177Lu-lilotomab satetraxetan ([4]; 100 nM, time (day): 3)","growth inhibition by drug plus 177Lu-lilotomab satetraxetan ([4]; 100 nM, time (day): 4)","growth inhibition by drug plus 177Lu-lilotomab satetraxetan ([4]; 100 nM, time (day): 5)","growth inhibition by drug plus 177Lu-lilotomab satetraxetan ([4]; 100 nM, time (day): 6)"
Cc1ccc([C@@H]2O[C@H](CO)[C@@H](O)[C@H](O)[C@H]2O)cc1Cc1ccc(-c2ccc(F)cc2)s1 [Canagliflozin],-0.0178,-0.0268,-0.0429,0.0177,-0.0399,0.00599,-0.0361,-0.0715,-0.0859,-0.106,-0.126,-0.215,0.00364,-0.0271,-0.0583,-0.103,0.00296,0.0208,0.0301,0.162,-0.0686,0.0117,0.0289,0.0944,0.342,0.476,0.499,0.519,0.383,0.437,0.439,0.418
Cn1c(=O)c(F)c(Nc2ccc(I)cc2F)c2c(=O)n(C[C@@H](O)CO)cnc21,0.14,0.135,0.0576,-0.0158,0.131,0.169,0.099,0.12,0.0885,0.0594,-0.0237,-0.205,-0.0966,-0.077,-0.161,-0.342,0.103,0.169,0.176,0.21,0.189,0.254,0.249,0.347,0.522,0.484,0.489,0.487,0.579,0.588,0.55,0.496
COc1ccc(CNC(=O)Nc2ncc([N+](=O)[O-])s2)cc1,-0.00788,-0.00166,0.0195,0.136,0.0779,0.0745,0.0965,0.0679,-0.12,-0.122,-0.158,-0.156,0.108,0.0378,-0.00577,-0.0255,-0.0555,-0.0169,0.0364,0.187,0.116,0.138,0.159,0.289,0.496,0.573,0.599,0.609,0.44,0.479,0.489,0.47
CCOc1ccc(Cc2cc([C@@H]3O[C@H](CO)[C@@H](O)[C@H](O)[C@H]3O)ccc2Cl)cc1 [Dapagliflozin],0.142,0.11,-0.0277,-0.0754,0.0652,0.0655,0.0265,-0.143,0.0261,0.0489,-0.0941,-0.357,-0.159,-0.0453,-0.0994,-0.161,0.0831,0.139,0.185,0.224,0.0836,0.124,0.161,0.282,0.595,0.635,0.644,0.658,0.517,0.574,0.572,0.572
Cc1cnc(Nc2ccc(OCCN3CCCC3)cc2)nc1Nc1cccc(S(=O)(=O)NC(C)(C)C)c1,-0.0562,-0.0523,-0.0582,-0.0993,0.149,0.111,-0.00563,0.00366,-0.231,-0.238,-0.322,-0.459,-0.338,-0.438,-0.41,-0.775,-0.0587,-0.0475,-0.0161,0.0198,0.127,0.122,0.0513,0.0765,0.273,0.437,0.468,0.492,0.205,0.275,0.289,0.307
O=C1CN2Cc3c(ccc(Cl)c3Cl)N=C2N1 [Anagrelide],0.0875,0.0814,0.0131,-0.134,0.102,0.0873,-0.0302,-0.00421,-0.0185,0.0438,-0.0392,-0.302,-0.0533,0.019,0.0156,-0.0326,0.101,0.141,0.208,0.23,0.0939,0.117,0.178,0.243,0.547,0.616,0.633,0.635,0.54,0.612,0.625,0.631
CC(c1cc2ccccc2s1)N(O)C(N)=O (centres undefined) [Zileuton],0.0373,0.016,-0.0853,-0.151,-0.0669,-0.0105,-0.0851,-0.12,-0.0289,-0.0441,-0.104,-0.421,-0.161,-0.195,-0.186,-0.323,-0.00999,0.00112,0.025,0.0355,-0.0574,0.0263,-0.0233,0.0666,0.389,0.507,0.537,0.547,0.4,0.496,0.496,0.482

# Source: the supplement of paper PMC6897291
